Values joined by “and” are separate entries in the source; they are usually repeats but may differ in a detail not shown here. Equal entries are not always repeated. Results filed as inconclusive are left out. Active and inactive are the calls of the source. Unless noted, calls come from the whole dose curve; as a rule, active = well fitted curve in the direction sought with a large enough effect; inconclusive = small, poorly fitted or top-dose-only effect, or another doubt; inactive = no such curve, though single readings can be large; an effect the other way counts as inactive or inconclusive.
Columns and labels:
[1] = qHTS Assay for Identifying Gametocytocidal Compounds (AID 743244); note: potency is the fitted concentration of half-maximal effect;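 for max response: % is set by controls: 0 for no effect and ±100 for the full control effect; actives lower the fluorescent signal which means gametocytes are killed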; details: P. falciparum 3D7 stage III-V gametocytes, alamarBlue, 72 h; max response: stronger effect = lower value
Method in brief: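 Late gametocytes (III–V), P. falciparum 3D7; 72 h drug, then 24 h alamarBlue; resazurin reduction read by fluorescence.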

[2] = qHTS assay for cell viability of HEK293 cells (AID 743288); details: ATP luminescence (CellTiter-Glo), 18 h; max response: stronger effect = lower value; note: % is set by controls: 0 for no effect and ±100 for the full control effect; nearly all actives have a fitted effect of over 50% in size
Method in brief: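 Parental HEK293 cells were seeded at 2,000 cells/well, rested at least 5 h at 37 C, then exposed to compounds in DMSO for 18 h at 37 C. Viability was read as ATP-dependent luciferase luminescence after 30 min at room temperature.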

[3] = qHTS assay for cell viability of the p53RE-bla HCT-116 cell line (AID 743292); note: % is set by controls: 0 for no effect and ±100 for the full control effect; nearly all actives have a fitted effect of over 55% in size
Method in brief: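 Readout: CellTiter-Glo luminescence after 30 min RT. Treatment: compounds in DMSO, 16 h, 37 C. Cells: CellSensor p53RE-bla HCT-116, 4,000/well, preincubated 5 h.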

[4] = qHTS profiling for inhibitors of Plasmodium falciparum (3D7) proliferation (AID 743322; call rule not given here;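 note: infected erythrocytes exposed to compound for 72 h before lysis; 100% = DMSO vehicle wells and 0% = 0.29 µM artemisinin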); details: P. falciparum 3D7 proliferation; at 28.7 µM (top of the series) unless noted
Method in brief: (§1)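 Erythrocytes infected with P. falciparum (0.3% parasitemia, 2.5% hematocrit) incubated with compounds 72 h at 37 C, 5% CO2. Lysis with saponin/Triton buffer containing SYBR Green I, overnight at room temperature in the dark; DNA fluorescence (485/535 nm) normalised to 0.29 uM artemisinin and DMSO.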

[5] = qHTS profiling for inhibitors of Plasmodium falciparum (DD2) proliferation (AID 743323; call rule not given here); details: lower = more inhibition; at 28.7 µM (top of the series) unless noted
Method in brief: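 Parasite proliferation measured via DNA-dye fluorescence, as uninfected erythrocytes lack DNA. Cultures at 0.3% parasitemia and 2.5% hematocrit incubated 72 h with compound; signal scaled between vehicle and 0.29 uM artemisinin wells.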

[6] = qHTS profiling for inhibitors of Plasmodium falciparum (HB3) proliferation (AID 743324); details: Plasmodium falciparum HB3 blood-stage proliferation; at 28.7 µM (top of the series) unless noted;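 note: 100% = DMSO vehicle wells and 0% = artemisinin-treated control wells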
Method in brief: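 P. falciparum HB3 grown in erythrocytes (0.3% parasitemia, 2.5% hematocrit final) with compound for 72 h at 37 C, 5% CO2. Parasite DNA detected by SYBR Green after saponin/triton lysis overnight; normalized to 0.29 uM artemisinin and DMSO.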

[7] = qHTS profiling of the MIPE4 collection as inhibitors of Plasmodium falciparum (3D7) proliferation (AID 743344; call rule not given here;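 note: scaled between DMSO vehicle wells and 0.29 µM artemisinin as full inhibition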); details: P. falciparum 3D7 in erythrocytes, SYBR Green DNA fluorescence, 72 h; at 28.5 µM (top of the series)
Method in brief: as §1

[8] = qHTS profiling of the MIPE4 collection as inhibitors of Plasmodium falciparum (DD2) proliferation (AID 743345; call rule not given here); details: P. falciparum Dd2 in erythrocytes, SYBR Green DNA, 72 h; at 28.5 µM (top of the series)
Method in brief: as §1

[9] = qHTS profiling of the MIPE4 collection as inhibitors of Plasmodium falciparum (DD2) proliferation (Rep 2) (AID 743346; call rule not given here); details: P. falciparum Dd2 in erythrocytes, SYBR Green DNA, 72 h; at 28.5 µM (top of the series)
Method in brief: as §1

[10] = qHTS profiling of the MIPE4 collection as inhibitors of Plasmodium falciparum (HB3) proliferation (AID 743347; call rule not given here;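 note: plate controls were DMSO vehicle wells for no effect and artemisinin wells for full effect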); details: P. falciparum HB3 in erythrocytes, SYBR Green DNA, 72 h; at 28.5 µM (top of the series)
Method in brief: as §1

[O-][N+](=Nc1ccccc1)c1ccccc1
max response [1]: 18.6% (inactive)
max response [2]: -0.626% (inactive)
outcome [3]: inactive

C=Cc1c(C)c2cc3nc(cc4[nH]c(cc5nc(cc1[nH]2)C(C)=C5CCC(=O)OC)c(CCC(=O)O)c4C)[C@@]1(C)C3=CC=C(C(=O)OC)[C@H]1C(=O)OC
remaining parasite growth % (stronger effect = lower value) [4]: -0.398% [at 9.63 µM]
activity, percent of control [5]: 0.912% [at 9.63 µM]
remaining proliferation (% of control), lower = more inhibition [6]: 0.279% [at 9.63 µM]

OCc1ccccc1
max response [1]: 0.478% (inactive)
max response [2]: 7.92% (inactive)
outcome [3]: inactive

CO[C@@H]1[C@H](OC(=O)/C=C/C=C/C=C/C=C/C(=O)O)CC[C@]2(CO2)[C@H]1[C@@]1(C)O[C@@H]1CC=C(C)C
max response [1]: -5.74% (inactive)
max response [2]: -10.5% (inactive)
outcome [3]: inactive

C/C=C/C=C/C(=O)O
max response [1]: -7.74% (inactive)
max response [2]: 0.0589% (inactive)
outcome [3]: inactive

CC(=O)[C@H]1CC[C@H]2[C@@H]3C=CC4=CC(=O)CC[C@@]4(C)[C@H]3CC[C@]12C
parasite growth, % of DMSO control [7]: 84.6%
parasite growth remaining, % of DMSO control (lower = more inhibition) [8]: 96.9%
parasite growth, % of control (lower = inhibition) [9]: 165%
growth, % of control [10]: 95.1%

CC1=CCC2CC1C2(C)C (stereo unspecified)
max response [1]: 3.27% (inactive)
max response [2]: -5.13% (inactive)
outcome [3]: inactive

OC[C@H]1O[C@@H]2O[C@H]3[C@H](O)[C@@H](O)[C@@H](O[C@H]4[C@H](O)[C@@H](O)[C@@H](O[C@H]5[C@H](O)[C@@H](O)[C@@H](O[C@H]6[C@H](O)[C@@H](O)[C@@H](O[C@H]7[C@H](O)[C@@H](O)[C@@H](O[C@H]1[C@H](O)[C@H]2O)O[C@@H]7CO)O[C@@H]6CO)O[C@@H]5CO)O[C@@H]4CO)O[C@@H]3CO
max response [1]: -7.1% (inactive)
max response [2]: -12.8% (inactive) and 1.56% (inactive)
outcome [3]: inactive

O=C(O)[C@H]1C(=CCO)O[C@H]2CC(=O)N12
parasite growth, % of DMSO control [7]: 93.2%
parasite growth remaining, % of DMSO control (lower = more inhibition) [8]: 103%
parasite growth, % of control (lower = inhibition) [9]: 115%
growth, % of control [10]: 93.1%

C[Si](C)(C)O[Si](C)(C)C
max response [1]: 4.27% (inactive)
max response [2]: -0.467% (inactive)
outcome [3]: inactive

CO/N=C(/C(=O)N[C@@H]1C(=O)N2C(C(=O)O)=C(COC(N)=O)CS[C@H]12)c1ccco1
max response [1]: -11% (inactive) and 13.4% (inactive)
max response [2]: 2.57% (inactive)
outcome [3]: inactive

C#C[C@]1(O)CC[C@@H]2[C@H]3CCC4=CC(=O)CC[C@H]4[C@H]3C(=C)C[C@@]21CC
remaining parasite growth % (stronger effect = lower value) [4]: 38.1%
activity, percent of control [5]: 51.3%
remaining proliferation (% of control), lower = more inhibition [6]: 25.2%
parasite growth, % of DMSO control [7]: 22.9%
parasite growth remaining, % of DMSO control (lower = more inhibition) [8]: 82.2%
parasite growth, % of control (lower = inhibition) [9]: 66.9%
growth, % of control [10]: 44.4%

Cc1c(N)nc([C@H](CC(N)=O)NC[C@H](N)C(N)=O)nc1C(=O)N[C@H](C(=O)N[C@H](C)[C@@H](O)[C@H](C)C(=O)N[C@H](C(=O)NCCc1nc(-c2nc(C(=O)NCCCCN=C(N)N)cs2)cs1)[C@@H](C)O)[C@@H](O[C@@H]1O[C@@H](CO)[C@@H](O)[C@H](O)[C@@H]1O[C@H]1O[C@H](CO)[C@@H](O)[C@H](OC(N)=O)[C@@H]1O)c1cnc[nH]1
max response [1]: -1.54% (inactive) and 0.24% (inactive)
remaining parasite growth % (stronger effect = lower value) [4]: 83.7%
activity, percent of control [5]: 82.1%
remaining proliferation (% of control), lower = more inhibition [6]: 67.1%

CN(CCO)CC(O)Cn1cnc2c1c(=O)n(C)c(=O)n2C (stereo unspecified) (tested in a mixture with another compound)
max response [1]: 2.62% (inactive)
max response [2]: -3.27% (inactive)
outcome [3]: inactive

CCN(CC)C(=S)S
Potency [1]: 6.31 µM (active)
remaining parasite growth % (stronger effect = lower value) [4]: 87.7%
activity, percent of control [5]: 82.5%
remaining proliferation (% of control), lower = more inhibition [6]: 84.6%

CCCCC(CC)COS(=O)(=O)O (stereo unspecified)
max response [1]: -3.23% (inactive)
max response [2]: 8.79% (inactive)
outcome [3]: inactive

OC[C@H]1O[C@@](CO)(O[C@H]2O[C@H](CO)[C@@H](O)[C@H](O)[C@H]2O)[C@@H](O)[C@@H]1O
max response [1]: 6.47% (inactive)
max response [2]: -4.31% (inactive)
outcome [3]: inactive

NCCN
max response [1]: 20.9% (inactive)
max response [2]: -4.96% (inactive)
outcome [3]: inactive

C[C@H](CCC(=O)O)[C@H]1CC[C@H]2[C@@H]3CC[C@@H]4C[C@H](O)CC[C@]4(C)[C@H]3C[C@H](O)[C@]12C
max response [1]: 6.91% (inactive)
max response [2]: 3.72% (inactive)
outcome [3]: inactive

Cc1ccc(S(=O)(=O)NCl)cc1
max response [1]: 4.72% (inactive)
max response [2]: -7.16% (inactive)
outcome [3]: inactive

C[C@H]1[C@@H](OC(=O)CCC(=O)O)O[C@@H]2OC3(C)CC[C@H]4[C@H](C)CC[C@@H]1[C@@]24OO3
remaining parasite growth % (stronger effect = lower value) [4]: -0.578%
activity, percent of control [5]: -0.204%
remaining proliferation (% of control), lower = more inhibition [6]: -0.191%

CCN(CC)CCOCCOC(=O)C(CC)(CC)c1ccccc1
remaining parasite growth % (stronger effect = lower value) [4]: 90.6%
activity, percent of control [5]: 50.9%
remaining proliferation (% of control), lower = more inhibition [6]: 65.7%

O=c1n(CC2CO2)c(=O)n(CC2CO2)c(=O)n1CC1CO1 (stereo unspecified)
max response [1]: 6.57% (inactive)
max response [2]: -25.2% (inactive) and -21.7% (inactive)
outcome [3]: inactive

CC(C)(C)CC(C)(C)c1ccc(OCCO)cc1
max response [1]: 12.7% (inactive)
max response [2]: -25.1% (inactive)
outcome [3]: inactive

CC1=CC(=O)NS(=O)(=O)O1
max response [1]: -2.22% (inactive)
max response [2]: -5.77% (inactive) and -0.759% (inactive)
outcome [3]: inactive

C[C@H](CCC(=O)O)[C@H]1CC[C@H]2[C@@H]3[C@H](O)C[C@@H]4C[C@H](O)CC[C@]4(C)[C@H]3C[C@H](O)[C@]12C
max response [1]: -6.23% (inactive)
max response [2]: -4.94% (inactive)
outcome [3]: inactive

Source: PubChem BioAssay (NCATS)
